From PubChem BioAssay
Most compounds without a hit are left out; they make up all but 27% or so of the library.
sEH inh – soluble epoxide hydrolase inhibitors, primary screen, biochemical, human sEH. recombinant human sEH enzymatic activity assay. inhibition, % at 2 µM. 91,000 compounds, 0.34% hits; in the data active = inhibition above about 80%
sEH activator – soluble epoxide hydrolase activators, primary screen, biochemical, human sEH; activation, % at 2 µM; purified human sEH enzymatic activity, activator screen; 91,000 compounds, 0.04% hits; in the data active = activation above about 37%
CYP2C19 activ – human CYP2C19 activators, primary screen, biochemical, luminescence. activation factor at 5 µM. recombinant CYP2C19, luciferin-H EGE luminescence; stronger effect = higher value; 0 = fully inhibited enzyme, 1 = untreated enzyme. 96,000 tested, under 10 active;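 active = activation factor of at least 2 at 5 µM in the primary screen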;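 note: 0 = wells with 2.5 mM tranylcypromine and 1 = vehicle-only wells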
Target sequence (P33261 whole entry, looked up): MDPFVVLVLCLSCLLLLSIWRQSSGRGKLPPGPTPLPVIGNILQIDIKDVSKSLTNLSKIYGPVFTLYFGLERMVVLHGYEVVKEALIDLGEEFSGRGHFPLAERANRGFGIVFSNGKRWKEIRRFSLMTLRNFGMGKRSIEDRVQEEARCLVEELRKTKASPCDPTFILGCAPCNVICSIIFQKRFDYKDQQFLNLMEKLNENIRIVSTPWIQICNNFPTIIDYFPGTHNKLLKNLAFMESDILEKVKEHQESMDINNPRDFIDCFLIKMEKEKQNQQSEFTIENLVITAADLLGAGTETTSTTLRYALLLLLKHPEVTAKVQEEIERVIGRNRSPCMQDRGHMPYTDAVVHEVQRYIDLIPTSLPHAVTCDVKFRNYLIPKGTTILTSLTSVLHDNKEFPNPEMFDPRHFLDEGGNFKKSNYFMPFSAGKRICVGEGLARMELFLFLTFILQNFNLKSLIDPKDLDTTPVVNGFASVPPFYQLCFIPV
CYP2C19 inhib – blockers of cytochrome P450 2C19 activity – biochemical, luminescence, ADME assay, primary screen; AID 778, 2007; inhibition, % at 5 µM; P33261; CYP2C19 Supersomes, luciferin-H EGE luminescence, 30 min; 96,000 compounds, 21% hits;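 active = CYP2C19 inhibition above a set limit at 5 µM in the primary screen, cut at about 50% in these data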;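 note: plate controls were negative control wells for no effect and 2.5 mM tranylcypromine positive control for full effect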
CYP2C9 activ – human CYP2C9 activators, primary screen, biochemical, luminescence; recombinant CYP2C9, luciferin-H conversion; stronger effect = higher value; factor 1 = untreated enzyme, 0 = blocked; activation factor at 5 µM; 96,000 compounds, 1.4% hits;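 active = activation factor of 2 or more for CYP2C9 at a 5 µM dose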;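 note: 0 = sulfaphenazole-blocked wells and 1 = vehicle-only wells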
CYP2C9 inhib – blockers of cytochrome P450 2C9 activity – biochemical, luminescence, ADME assay, primary screen | 96,000 compounds, 20% hits | inhibition, % at 5 µM | CYP2C9 Supersomes, luciferin-H conversion | P11712 | AID 777, 2007;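 active = blocking of liver enzyme CYP2C9 beyond about 50% at 5 µM, limit read from the data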
* = called active by the depositor; . = no result shown.

SMILES	sEH inh	sEH activator	CYP2C19 activ	CYP2C19 inhib	CYP2C9 activ	CYP2C9 inhib
Cc1cc(C(=O)CC#N)c(C)n1-c1ccc(OC(F)F)cc1	10.6	-9.1	0.1	90.6*	0.2	79.0*
COc1ccc(C2C=C(c3ccccc3)Nc3nnnn32)cc1 (stereo unspecified)	-3.8	4.2	0.1	89.5*	0.3	74.1*
COc1cccc(-c2nnn(CCc3nn[nH]n3)n2)c1	3.9	-4.2	.	.	.	.
COC(=O)c1cc(C(=O)Nc2cc(C)ccn2)cc([N+](=O)[O-])c1	1.1	-2.4	0.9	12.7	0.7	26.1
O=C(CSc1ncc(-c2ccccc2)[nH]1)Nc1cccc(O)c1	4.1	-6.0	0.4	62.4*	0.8	21.4
C=C1c2cc(C)ccc2NC(=O)N1c1ccc(C)cc1	-5.7	6.2	0.4	56.4*	1	4.5
COc1cccc2c1OC[C@@H](CO)[C@H]2N(C)C(=O)Nc1ccc(Cl)cc1	.	.	0.9	14.4	0.8	19.5
O=C(COC(=O)c1cccc(S(=O)(=O)NCc2ccccc2)c1)Nc1ccccc1OC(F)F	8.3	-10.2	0.4	59.5*	0.8	21.3
COc1ccc(S(=O)(=O)CCC(=O)N(C)c2ccc(OC)cc2OC)cc1	12.0	-10.9	.	.	.	.
O=C1CC(NCc2ccccc2F)C(=O)N1c1ccccc1 (stereo unspecified)	-5.9	4.5	0.3	71.9*	0.8	20.2
Cc1ccc(SCC(=O)NC(C)(C)C)cc1	11.9	-13.6	0.8	15.6	0.9	12.9
CCC(C)(C)n1nnnc1C(c1ccc(OC)c(OC)c1)N1CCN(c2ccccc2)CC1 (stereo unspecified)	4.5	-3.3	0.3	67.9*	0.3	70.6*
CCc1nc2ccccc2c(C(=O)OCCN2C(=O)c3ccccc3C2=O)c1C	-1.5	0.0	0.2	76.2*	0.4	57.1*
OCCN(CCO)c1ncnc2c1sc1nc(N3CCOCC3)c3c(c12)CCCC3	-14.8	14.9	0.2	80.9*	0.1	89.3*
CC1=C(C(=O)Nc2ccccc2C)C(c2cccnc2)n2nc(CCCO)nc2N1 (stereo unspecified)	5.6	-1.5	1.2	-15.3	0.5	52.9*
O/N=C1\CCCc2oc3c(c21)CCCC3	-7.3	5.4	1.1	-8.7	1.1	-8.6
CC(C)CN1CCC(C(=O)NCC2CCCO2)CC1 (stereo unspecified)	10.0	-6.8	.	.	.	.
O=C(C1c2ccccc2Oc2ccccc21)N1CCN(c2ccc(Cl)cc2)CC1	7.4	-4.8	0.1	94.0*	0.2	84.7*
O=S(=O)(c1ccc(Br)s1)N1CCCCC1	6.1	-8.1	0.3	72.6*	1.1	-6.0
COc1ccc(-n2c(SCC(N)=O)nnc2-c2ccc(NS(=O)(=O)c3ccc(C)cc3)cc2)cc1	4.7	-6.6	0.8	17.7	0.3	72.7*
O=C(CSc1nnc(CNC(=O)c2cccs2)o1)NCCc1ccccc1	12.0	-13.1	.	.	.	.
COc1ccc(Cl)cc1S(=O)(=O)N1CCN(C(=O)c2ccco2)CC1	1.2	-1.1	0.1	94.4*	1.1	-12.0
COc1ccccc1S(=O)(=O)Cc1ccc(C(=O)N2CCOCC2)o1	-8.9	8.7	.	.	.	.
N#Cc1cnn(-c2ncnc3sc(-c4ccccc4)cc23)c1N	0.4	1.6	1	2.2	0.7	33.7
Cc1nc(Oc2ccc(Cl)cc2)c2oc3ccccc3c2n1	-23.4	22.0	1	0.0	1	-0.8
SMILES	sEH inh	sEH activator	CYP2C19 activ	CYP2C19 inhib	CYP2C9 activ	CYP2C9 inhib
O=C(C(Cc1ccccc1)n1cccc1)N1CCN(c2ccccc2)CC1 (stereo unspecified)	-8.7	9.4	0.1	94.8*	0.6	43.1
COC(=O)c1cccc(N(C(=O)c2cnccn2)C(C(=O)NCc2ccccc2)c2ccco2)c1 (stereo unspecified)	5.7	-7.2	0.3	71.4*	0.5	47.7
O=C(COc1ccccc1O)Nc1ccccc1Cl	-2.5	4.5	0.6	37.0	1	4.9
CCOC(=O)c1cc2c(C)n(-c3ccc(OCC)cc3)c(C)c2ccc1=O	-6.2	7.0	0.4	63.5*	0.8	19.8
CCCCC1CCC(C(=O)NC2CCS(=O)(=O)C2)CC1 (stereo unspecified)	30.8	-29.8	.	.	.	.
Cc1nnc2ccc(Oc3ccc(-c4ccccc4)cc3)nn12	3.4	-2.9	0.8	16.2	0.8	22.0
COc1ccc(NC(=O)N(Cc2cc3cc(OC)ccc3[nH]c2=O)CC2CCCO2)cc1 (stereo unspecified)	-18.4	16.9	1	-3.9	0.8	22.8
CCOC(=O)c1c(CN2CCCCC2)n(C)c2cc(Br)c(OC)cc12	-10.8	10.4	0.9	11.9	0.7	34.4
O=C(CNC(=O)Cc1ccccc1)NCC(=O)OCc1ccc(C(=O)c2ccccc2)cc1	-2.3	5.1	1	2.5	0.8	20.8
Cc1[nH]nc2c1C(c1cccc(OC(=O)N3CCOCC3)c1)C(C#N)=C(N)O2 (stereo unspecified)	-0.6	-1.3	0.9	12.7	0.9	14.5
CCC1SC2=NC(C)=C(C(=O)OCCOC)C(c3ccc(C(=O)OC)cc3)N2C1=O (stereo unspecified)	7.2	-7.2	0.3	65.3*	0.3	65.1*
COc1ccc(CC(=O)N2CCN=C2SC)cc1	-1.1	-0.5	0.6	41.2	1	3.8
Cc1ccc(S(=O)(=O)Nc2cc(C(=O)O)ccc2N2CCCCC2)cc1	4.0	-4.1	1.1	-5.2	0.6	45.0
C/C(NC(=O)c1cccs1)=C1\C(=O)C[C@@H]2[C@H]1C2(C)C	.	.	0.6	39.0	0.8	17.2
CCOC(=O)c1c(NC(=O)CSc2nnc(CNC(=O)c3ccco3)n2C)sc2c1CCC2	-5.2	6.2	1	1.9	0.3	70.5*
O=C(NCCOC12CC3CC(CC(C3)C1)C2)c1cccc(Br)c1	26.0	-24.3	0.3	71.7*	0.7	29.5
O=C(CCc1nc(-c2cccs2)no1)NCc1ccc(F)cc1Cl	51.5	-52.8	0.1	87.3*	0.3	66.2*
CCOC(=O)CSc1nnc(CNC(=O)c2ccc(OC)cc2)n1C1CCCCC1	1.0	-0.7	0.2	75.1*	0.9	14.9
CN=C1SC(CC(=O)Nc2sc(C)c(C)c2C(=O)OC)C(=O)N1C (stereo unspecified)	.	.	0.5	48.0	0.4	57.6*
COc1cc2nc(SCC(=O)NCc3ccco3)n(Cc3ccc(Cl)cc3)c(=O)c2cc1OC	8.3	-5.9	.	.	.	.
CCOc1ccc(NC(=O)c2ccccc2OC)cc1	5.2	-5.3	1	3.1	3.3*	-226.8
CCc1ccc(-c2nc(CS(=O)CC(=O)NCc3cccnc3)c(C)o2)cc1 (stereo unspecified)	.	.	0.8	15.2	0.3	70.1*
COc1ccc(NC(=O)CNCCC2=CCCCC2)cc1	15.6	-11.3	0.7	29.1	1.2	-16.9
COc1ccccc1C(=O)NCCc1nc2ccccc2n1C	.	.	0	96.7*	1.1	-13.0
O=S(=O)(Nc1ncn[nH]1)c1ccc(Cl)cc1	-5.7	3.7	0.2	82.9*	1	1.2
